Experimental data published in PubChem BioAssay (NCI).
This is part of a sample that, as a whole, favours compounds with a hit. Of some 79,000 tested, about 15% had one in any assay. No stated cut-off is given here; in the data, active means growth inhibition above about 70%; inactive means the rest.

Legend:
[1] = NCI Yeast Anticancer Drug Screen. Data for the rad50 strain (AID 155);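 further: 0% = growth of vehicle-only cultures of the same strain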; conditions: S. cerevisiae rad50 strain growth inhibition; at 50.0 µM; active compounds read high
In short: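 DNA repair mutant yeast, compound exposure, growth read-out; inhibition is taken relative to vehicle.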

[2] = NCI Yeast Anticancer Drug Screen. Data for the mec2-1 strain (AID 157); conditions: S. cerevisiae mec2-1 strain, at 50.0 µM, active compounds read high
In short: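 Vehicle-treated cultures served as reference for growth inhibition of compound-exposed mec2-1 yeast.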

[3] = NCI Yeast Anticancer Drug Screen. Data for the sgs1 mgt1 strain (AID 161);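 further: 0% = growth of cultures given vehicle only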; conditions: S. cerevisiae sgs1 mgt1 strain, at 50.0 µM, active compounds read high
In short: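 Mutant yeast exposed to compound; growth scored against vehicle-only wells.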

[4] = NCI Yeast Anticancer Drug Screen. Data for the cln2 rad14 strain (AID 165);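 further: 0% = growth equal to vehicle treated cultures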; conditions: S. cerevisiae cln2 rad14 strain, at 50.0 µM, active compounds read high
In short: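 Each compound was tested on cln2 rad14 yeast. Inhibition of growth was calculated against vehicle-exposed controls.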

[5] = NCI Yeast Anticancer Drug Screen. Data for the bub3 strain (AID 167); conditions: S. cerevisiae bub3 mutant strain, at 50.0 µM, active compounds read high
In short: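 In this screen, a yeast mutant lacking normal mitotic checkpoint function is challenged with compound. Relative growth versus vehicle gives the inhibition value.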

[6] = NCI Yeast Anticancer Drug Screen. Data for the mlh1 rad18 strain (AID 175); conditions: S. cerevisiae mlh1 rad18 strain growth inhibition; at 50.0 µM; active compounds read high
In short: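 Vehicle-treated cultures served as the reference for growth inhibition in a yeast strain carrying DNA damage repair alterations exposed to each compound.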

Measured: growth inhibition

O=C(O)COc1cc([N+](=O)[O-])c(Cl)cc1Cl
inactive: [1] 7.75% | [2] -11.9% | [3] 18.6% | [4] 15.6% | [5] -1.4% | [6] 20.6%

Oc1ccccc1C=Nc1ccc(N2CCOCC2)cc1
inactive: [1] 2.65% | [2] -3.7% | [3] 10.1% | [4] -4.2% | [5] 2.05% | [6] -2.35%

CCOC(=O)CCC(NC(=O)c1ccc(Nc2nc3ccccc3nc2C(=O)OCC)cc1)C(=O)OCC (stereo unspecified)
inactive: [1] 11.8% | [2] 2.55% | [3] 9.1% | [4] 15.4% | [5] 25.8% | [6] 19.1%

O=[N+]([O-])c1ccccc1SCl
inactive: [1] 11.7% | [2] 5.5% | [3] 5.05% | [4] -21.9% | [5] 2% | [6] 6.7%

O=C(O)CCN1CCSC1=O
inactive: [1] 7.15% | [2] 12.6% | [3] -4.3% | [4] 3.75% | [5] 2.35% | [6] 1.8%

NC(=O)CC(NC(=O)C(F)(F)F)C(=O)O (stereo unspecified)
inactive: [1] -15.3% | [2] -22.9% | [3] -13.4% | [4] -6.85% | [5] -14.2% | [6] -24.2%

CC1=NOC2(C1)C(=O)Nc1ccccc12 (stereo unspecified)
inactive: [1] 23.2% | [2] 9.5% | [3] 8.55% | [4] 11.3% | [5] 2.85% | [6] 18.4%

Cc1cccc(C(=O)C(O)c2cccc(C)n2)n1 (stereo unspecified)
inactive: [1] 7.75% | [2] -18.4% | [3] -1.55% | [4] 8.2% | [5] -20.3% | [6] 4.4%

CCOC(=O)C1(C(=O)OCC)OC(=O)NC2=C1CCCC2
inactive: [1] -13.3% | [2] -29.1% | [3] -8.6% | [4] -15.7% | [5] -1.95% | [6] -23.9%

O=c1[nH]c2cc(Br)c(Br)cc2c2ccc(Br)cc12
inactive: [1] 43% | [2] -3.8% | [3] 13.7% | [4] 1.3% | [5] 5.8% | [6] 5.15%

C=CCNc1nc2c(s1)CCc1cc(OC)c(OC)cc1-2
inactive: [1] 30.1% | [2] 10.6% | [3] 12% | [4] 29.4% | [5] 15.2% | [6] 61.6%

NC(N)=NC(N)=NCc1ccccc1
inactive: [1] 5.45% | [2] -2.45% | [3] 4.3% | [4] 12.7% | [5] 1.85% | [6] 0.85%

CCOC(=O)/C(N=O)=C(/C)O
inactive: [1] 13.8% | [2] 5.9% | [3] 4.8% | [4] -7.95% | [5] 11.4% | [6] 11.3%

O=C1CCSC(=S)N1c1ccccc1
inactive: [1] 38.2% | [2] 4.8% | [3] 23.8% | [4] -32.2% | [5] -5.4% | [6] 27.1%

O=C1NC(=Nc2ccccc2Cl)SC1C(=O)Nc1ccc([N+](=O)[O-])cc1[N+](=O)[O-] (stereo unspecified)
inactive: [1] 8.1% | [2] 7.85% | [3] -34.4% | [4] -28.6% | [5] 7.6% | [6] -12.1%

CCOC(=O)CC(CSCP(=O)(OCC)OCC)C(=O)OCC (stereo unspecified)
inactive: [1] 5.15% | [2] -1.35% | [3] 13.2% | [4] 3.4% | [5] 9.55% | [6] 16.2%

O=C(c1ccccc1)c1cnc2ccccn12
inactive: [1] -2.35% | [2] -2.35% | [3] -3.15% | [4] -15.9% | [5] 5.8% | [6] -8.05%

O=C(O)c1ccc(OCC(=O)c2ccccc2)cc1
inactive: [1] 6.35% | [2] 16.9% | [3] -5.6% | [4] -6.65% | [5] 36.1% | [6] 8.25%

Cc1ccc(S(=O)(=O)N/N=C2/C(=N/NS(=O)(=O)c3ccc(C)cc3)c3cccc4cccc2c34)cc1
inactive: [1] 50% | [2] 11.4% | [3] 36.7% | [4] 8.3% | [5] 14.8% | [6] 11.3%

COC1C(/C=C/C(C)=O)OC2OC(C)(C)OC21 (stereo unspecified)
inactive: [1] 1.7% | [2] 1.35% | [3] 3.85% | [4] -9.45% | [5] 2.3% | [6] -1.55%

CC1(C2c3ccccc3CC2OC2CCCCO2)CO1 (stereo unspecified)
inactive: [1] -8.35% | [2] -10.6% | [3] -9.5% | [4] -10.2% | [5] -5.75% | [6] 2.35%

Nc1nnc(Cc2cccc3ccccc23)o1
inactive: [1] -1.05% | [2] -11.4% | [3] -13.1% | [4] -0.7% | [5] -15.6% | [6] 1.1%

CCOC(=O)/C=C/C=C(\OCC)C1CCC2C3CC=C4CC(OC(C)=O)CCC4(C)C3CCC12C (stereo unspecified)
inactive: [1] -4% | [2] -0.35% | [3] 23.1% | [4] 19.4% | [5] -3.3% | [6] -2.55%

COC(=O)Cc1cccc2c(=O)c(S(=O)(=O)NC(=O)Nc3ccc(Cl)cc3)c(-c3ccccc3)oc12
inactive: [1] 20.9% | [2] 23.1% | [3] 31.6% | [4] 50.4% | [5] 35.4% | [6] 17.8%

COc1cc2c(cc1OC)C(=O)C(C1CCCCC1)NC2 (stereo unspecified)
inactive: [1] 20.7% | [2] 9.85% | [3] 8.9% | [4] 0.45% | [5] 16.1% | [6] 30.4%

O=C(O)/C=C(/Br)c1ccccc1
inactive: [1] -28.9% | [2] 7.9% | [3] -13.8% | [4] -1.55% | [5] 1.4% | [6] -24.4%

CCOC(=O)c1c[nH]c2c(C(F)(F)F)cccc2c1=O
inactive: [1] 15.6% | [2] -9.1% | [3] 1.55% | [4] 8.75% | [5] 24.6% | [6] 14.6%

c1cc(CSSCc2ccncc2)ccn1
inactive: [1] -15% | [2] 3.15% | [3] -19.1% | [4] -13.2% | [5] -27.6% | [6] 4.75%

CCOP(=O)(Cc1ccc(CP(=O)(OCC)OCC)n1C)OCC
inactive: [1] -6.15% | [2] -7.5% | [3] -13.7% | [4] 17.4% | [5] -4.7% | [6] 15.1%

CCCCC(CC)OC(=O)Cc1ccccc1 (stereo unspecified)
inactive: [1] 10.9% | [2] -4.25% | [3] 13.1% | [4] -6.5% | [5] -4.45% | [6] 16.5%

CCOC(=O)C1Cc2c(n(C3CCCCC3)c(=O)n(C)c2=O)OC1c1ccccc1 (stereo unspecified)
inactive: [1] 14.4% | [2] -5.15% | [3] -7% | [4] 16.1% | [5] 2.55% | [6] -8.05%

O=C(CSc1nc2[nH]ncc2c(=O)[nH]1)c1ccc(Cl)cc1
inactive: [1] -37.2% | [2] -36.6% | [3] -27.2% | [4] 3.5% | [5] 11.4% | [6] -34.2%

CC(=O)Oc1cc2c(cc1Cc1ccc3c(c1)OCO3)OCO2
inactive: [1] -18.6% | [2] -17.2% | [3] -7% | [4] -6.2% | [5] 15.9% | [6] -14.5%

CC(=O)SCCCCl
inactive: [1] -9.25% | [2] 2.1% | [3] 11.2% | [4] -1.25% | [5] 8.25% | [6] -11.3%

CC(C)C(NC(=O)OC(C)(C)C)C(=O)O (stereo unspecified)
inactive: [1] -11.3% | [2] 1.2% | [3] 14.7% | [4] -66.3% | [5] 9.45% | [6] -6.9%

Cc1cc(S(=O)(=O)Nc2nnc3c4ccccc4cnn23)c(S)cc1Cl
inactive: [1] -38% | [2] -24.4% | [3] -21% | [4] 2.7% | [5] -15.8% | [6] -31.6%

CCC(O)(c1ccccc1)C(O)c1ccccc1 (stereo unspecified)
inactive: [1] -2.35% | [2] 8.9% | [3] -4.4% | [4] 3.8% | [5] 4.95% | [6] -15.8%

c1ccc(Cc2c[nH]c3ccccc23)cc1
inactive: [1] 9.45% | [2] -0.05% | [3] 9.4% | [4] -9.6% | [5] -1.85% | [6] 14.9%

COc1ccc2c(c1)OCc1c-2oc2ccccc2c1=O
inactive: [1] -24.8% | [2] -4.55% | [3] -10.9% | [4] -25.4% | [5] -3.95% | [6] -5.3%

CC1CP(=O)(Cc2ccccc2)C(C)(c2ccccc2)C1=O (stereo unspecified)
inactive: [1] -18.4% | [2] -0.95% | [3] 31.4% | [4] -4.2% | [5] 40.2% | [6] -6.5%

CCCCC1(CCBr)C(=O)NC(=Nc2ccccc2)NC1=O (stereo unspecified)
inactive: [1] 1.85% | [2] -5.35% | [3] 10.3% | [4] -41.8% | [5] 2.95% | [6] -13.9%
